Results: PubChem BioAssay (NCATS)
The source made the active and inactive calls. Calls come from the whole dose curve.

Assay: qHTS drug screen for cell cycle checkpoint inhibitors in PARPi-resistant BRCA-mutant ovarian cancer cell lines. (AID 1963452)
Conditions: PEO1/OlaR viability, CellTiter-Glo luminescence, 96 h; for Z-AUC: stronger effect = lower value
Description: Women's Malignancies Branch, Center for Cancer Research (CCR),
National Cancer Institute (NCI), National Institutes of Health (NIH), Bethesda, MD
Poly (ADP-ribose) polymerase inhibitors (PARPis) have changed the treatment paradigm in breast cancer gene (BRCA) - mutant high-grade serous ovarian carcinoma (HGSC). However, most patients eventually develop resistance to PARPis, highlighting an unmet need for improved therapeutic strategies. Using high-throughput drug screens, we identified ataxia telangiectasia and rad3-related protein/checkpoint kinase 1 (CHK1) pathway inhibitors as cytotoxic and further validated the activity of the CHK1 inhibitor (CHK1i) prexasertib in PARPi-sensitive and -resistant BRCA-mutant HGSC cells and xenograft mouse models. CHK1i monotherapy induced DNA damage, apoptosis, and tumor size reduction. We then conducted a phase 2 study (NCT02203513) of prexasertib in patients with BRCA-mutant HGSC. The treatment was well tolerated but yielded an objective response rate of 6% (1 of 17; one partial response) in patients with previous PARPi treatment. […] BRCA reversion mutation in previously PARPi-treated BRCA-mutant patients was not associated with resistance to CHK1i.
Among others, 1082 oncology drugs, both approved and investigational, were prioritized based on their status in clinical trial development. […] Drugs with average Z-AUC values less than -1.0 in all three cell lines were classified as "hits" resulting in 151 oncology drug hits. The screen also confirmed cross-resistance between olaparib and other PARPis (rucaparib, niraparib, and talazoparib) in PARPi-resistant PEO1/OlaR and PEO4.
[1] G. L. Lin, K. M. Wilson, M. Ceribelli, B. Z. Stanton, P. J. Woo, S. Kreimer, E. Y. Qin, X. Zhang, J. Lennon, S. Nagaraja, P. J. Morris, M. Quezada, S. M. Gillespie, D. Y. Duveau, A. M. Michalowski, P. Shinn, R. Guha, M. Ferrer, C. Klumpp-Thomas, S. Michael, C. McKnight, P. Minhas, Z. Itkin, E. H. Raabe, L. Chen, R. Ghanem, A. C. Geraghty, L. Ni, K. I. Andreasson, N. A. Vitanza, K. E.Warren, C. J. Thomas, M. Monje, Therapeutic strategies for diffuse midline glioma from high-throughput combination drug screening. Sci. Transl. Med. 11, (2019).
[2] T. M. Yamamoto, A. McMellen, Z. L. Watson, J. Aguilera, R. Ferguson, E. Nurmemmedov, T. Thakar, G. L. Moldovan, H. Kim, D. M. Cittelly, A. M. Joglar, E. P. Brennecke, H. Wilson, K. Behbakht, M. J. Sikora, B. G. Bitler, Activation of Wnt signaling promotes olaparib resistant ovarian cancer. Mol. Carcinog. 58, 1770 - 1782 (2019).
PROTOCOL TABLE (as described by Inglese J, Shamu CE and Guy RK. 2007)
SEQUENCE No. (e.g., 1, 2, 3, etc.); […] (e.g., Cells, Incubation, Reagent, etc.); VALUE; DESCRIPTION.
1; Compounds; 20nL; 1536-well white tissue culture-treated plates.
2; Cells; 5 uL; PEO1, PEO4, and PEO1/OlaR cells at 600 cells per well.
3; Incubation; 96 hr; 37C, 95% humidity, 5% CO2.
4; Reagent; 3 uL; CellTiter-Glo (Promega).
5; Incubation; 15 min; room temperature.
6; Detection; Luminescence, PHERAstar (BMG Labtech) plate reader.
NOTES (numbers refer to Sequence numbers above)
1. MIPE 5.0 compounds were acoustically dispensed by Echo Acoustic Liquid Handler (Beckman Coulter Life Sciences). Each compound was plated at an 11-point concentration range with 1:3 dilution. Bortezomib, a proteasome inhibitor (final concentration, 20 uM), was used as a positive.
2. PEO1, PEO4, and PEO1/OlaR were trypsinized and dispensed in 5 uLof growth medium using a Multidrop Combi dispenser at a density of 600 cells per well to allow compounds to be present during the exponential growth phase.
3. Plates were incubated for 96 hours at standard incubator conditions and covered by a stainless steel gasketed lid to prevent evaporation.
4. Three microliters of CellTiter-Glo (Promega) were added to each well.
5. Plates were incubated at room temperature for 15 min with a stainless-steel lid in place.
6. Luminescence readings were taken using PHERAstar (BMG Labtech). […]

[1] = measured here: PEO1 parental Z-AUC
Potency is the fitted concentration of half-maximal effect.

C/C1=C/C[C@@H](/C(C)=C/c2csc(C)n2)OC(=O)C[C@H](O)C(C)(C)C(=O)[C@H](C)[C@@H](O)[C@@H](C)CCC1
Potency: 0.0195 µM (active)
Z-AUC [1]: -2.71
Z-AUC (measured here: PEO4 Z-AUC): -2.82

COc1cc2cc(c1Cl)N(C)C(=O)C[C@H](OC(=O)C(C)C)[C@]1(C)O[C@@H]1[C@H](C)[C@@H]1C[C@@](O)(NC(=O)O1)[C@H](OC)/C=C/C=C(\C)C2
Potency: 0.549 µM (active)
Z-AUC [1]: -2.8
Z-AUC (measured here: PEO4 Z-AUC): -2.84

COC(=O)[C@@]12OC[C@]34[C@H]([C@@H](O)[C@@H]1O)[C@@]1(C)CC(=O)C(O)=C(C)[C@@H]1C[C@H]3OC(=O)[C@H](OC(=O)/C=C(\C)C(C)C)[C@@H]24
Potency: 0.174 µM (active)
Z-AUC [1]: -2.46
Z-AUC (measured here: PEO4 Z-AUC): -2.64

Cn1c(/C=C/CO)c(CO)c2c1C(=O)C=C(N1CC1)C2=O
Z-AUC: -0.176 (inactive)
Z-AUC [1]: -0.939
Z-AUC (measured here: PEO4 Z-AUC): -0.899

CN1C(=O)[C@@H](NC(=O)[C@H](CCC(F)(F)F)[C@H](CCC(F)(F)F)C(N)=O)N=C(c2ccccc2)c2ccccc21
Z-AUC: -0.603 (inactive)
Z-AUC [1]: 0.158
Z-AUC (measured here: PEO4 Z-AUC): -0.105

COc1cc(C)[nH]c(=O)c1CNC(=O)c1c(C)n([C@H](C)C2CCN(CC(F)(F)F)CC2)c2ccccc12
Z-AUC: 1.18 (inactive)
Z-AUC [1]: 0.708
Z-AUC (measured here: PEO4 Z-AUC): 0.343

Cc1[nH]ncc1-c1cc2nc([C@@H]3CC4CCN3CC4)[nH]c(=O)c2s1
Z-AUC: 0.732 (inactive)
Z-AUC [1]: 0.621
Z-AUC (measured here: PEO4 Z-AUC): 0.645

C[C@H]1[C@H](O)[C@@H](C)/C=C/C=C/CC/C=C/C=C/C=C/C=C/[C@H](O[C@@H]2O[C@H](C)[C@@H](O)[C@H](N)[C@@H]2O)C[C@@H]2O[C@](O)(C[C@@H](O)[C@H](O)CC[C@@H](O)C[C@@H](O)C[C@@H](O)CC(=O)O[C@H]1C)C[C@H](O)[C@H]2C(=O)O
Z-AUC: 1.03 (inactive)
Z-AUC [1]: 0.678
Z-AUC (measured here: PEO4 Z-AUC): 1.2

O=C(CBr)N1CC([N+](=O)[O-])([N+](=O)[O-])C1
Z-AUC: 1.13 (inactive)
Z-AUC [1]: 0.0375
Z-AUC (measured here: PEO4 Z-AUC): 1

Cn1c(CCCCCCC(=O)NO)nc2cc(N(CCCl)CCCl)ccc21
Z-AUC: -0.877 (inactive)
Z-AUC [1]: -0.482
Z-AUC (measured here: PEO4 Z-AUC): -0.0287

CCCCCCC(C)(C)c1cc(O)c2c(c1)OC(C)(C)C1CC=C(CO)C[C@H]21 (some centres not stated)
Z-AUC: 1.02 (inactive)
Z-AUC [1]: 0.553
Z-AUC (measured here: PEO4 Z-AUC): 0.644

CC(=O)O[C@@]12CO[C@@H]1C[C@H](O)[C@@]1(C)C(=O)[C@H](O)C3=C(C)[C@@H](O)C[C@@](O)([C@@H](OC(=O)c4ccccc4)[C@H]21)C3(C)C
Z-AUC: 1.05 (inactive)
Z-AUC [1]: 0.322
Z-AUC (measured here: PEO4 Z-AUC): 0.492

CC(N[C@H]1C[C@@H]1c1ccccc1)c1ccc2c(c1)OCCO2 (some centres not stated)
Z-AUC: -0.77 (inactive)
Z-AUC [1]: 0.195
Z-AUC (measured here: PEO4 Z-AUC): -0.131

C[C@@H](C1CC[C@@]2(O)C3=CC(=O)[C@@H]4C[C@@H](O)[C@@H](O)C[C@]4(C)[C@H]3CC[C@]12C)[C@H](O)CCC(C)(C)O (some centres not stated)
Z-AUC: 0.596 (inactive)
Z-AUC [1]: 0.976
Z-AUC (measured here: PEO4 Z-AUC): 1.02
